Our source for the growth values is the supplement of paper PMC9262897, “Low-cost anti-mycobacterial drug discovery using engineered E. coli” (Nature Communications, 2022).

Structures can show the parent of a compound that is named as a salt. ± gives the standard deviation of the averaged measurements.

Common to all, as to assay: growth (OD600 after 10 h); higher = more growth (less inhibition)
In assay [1] the test system is E. coli TESEC Alr+ wild-type control. The conditions noted are these: compound 0.1 mM; raw OD600 reference: median of DMSO wells 0.241, cell-free background 0.041. Here is the method: (§1)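 TESEC Mtb Alr E. coli, or the Alr+ wild-type control, in 384-well plates with Prestwick library compounds at 0.1 mM and 1% DMSO, across arabinose induction levels of 1E3 to 1E7 nM. Growth is read as OD600 after 10 h at 37 °C in triplicate biological replicates.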

Assay [2] concerns E. coli TESEC Mtb Alr. The conditions noted are these: compound 0.1 mM. Here is the method: as §1
The subject of a further assay is E. coli TESEC Mtb Asd. The following applies: compound 0.1 mM. Here is the method: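 TESEC E. coli strains in which the native enzyme is deleted and replaced by arabinose-inducible Mtb Asd, DapB, CysH or TrpD, each grown in its selective medium. Strains were screened against the Prestwick library at 0.1 mM and 1% DMSO in 384-well format at low and high arabinose induction. Growth is read as OD600 after 10 h in triplicate.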

The test system of assay [3] is E. coli TESEC Mtb Alr. The following applies: compound 0.1 mM. As for the experimental part:
(§2)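 TESEC Mtb Alr E. coli (ΔaraC ΔtolC ΔentC Δalr ΔdadX, arabinose-inducible Mtb Alr) or the Alr+ wild-type control strain, grown in defined M9-fructose medium without D-alanine in 96-well plates with Prestwick library compounds at 0.1 mM and 1% DMSO. Low Alr induction is 0.1 µM arabinose and high induction is 10 mM arabinose.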
This is another data set of the same source.

Assay [4] relates to E. coli TESEC Alr+ wild-type control. The conditions noted are these: compound 0.1 mM; raw OD600 reference: median of DMSO wells 0.49, cell-free background 0.052. As for the experimental part:
as §2

Where [5] appears, read: arabinose 1000 nM, raw OD600 reference: median of DMSO wells 0.294, cell-free background 0.041.
The mark [6] stands for this setting: arabinose 10000 nM, raw OD600 reference: median of DMSO wells 0.264, cell-free background 0.041.
The mark [7] stands for this setting: arabinose 100000 nM, raw OD600 reference: median of DMSO wells 0.201, cell-free background 0.041.
Setting [8] is: arabinose 1000000 nM, raw OD600 reference: median of DMSO wells 0.193, cell-free background 0.041.
The mark [9] stands for this setting: arabinose 10000000 nM, raw OD600 reference: median of DMSO wells 0.146, cell-free background 0.041.
The mark [10] stands for this setting: arabinose induction (level): High, raw OD600 reference: median of DMSO wells 0.331, cell-free background 0.041.
The mark [11] stands for this setting: arabinose induction (level): Low, raw OD600 reference: median of DMSO wells 0.417, cell-free background 0.041.
The mark [12] stands for this setting: arabinose 100 nM, raw OD600 reference: median of DMSO wells 0.413, cell-free background 0.052.
[13] abbreviates: arabinose 10000000 nM, raw OD600 reference: median of DMSO wells […], cell-free background 0.052.

`Oc1c(Cl)cc(Cl)c2cccnc12` [Chloroxine]: the growth in assay [1] stood at 0.044 ± 0.00076; in the assay with E. coli TESEC Mtb Alr [2] (setting [5]), 0.0429 ± 0.00083; in the assay with E. coli TESEC Mtb Alr [2] (setting [6]) it was 0.0409 ± 0.00069; in the assay on E. coli TESEC Mtb Alr [2] (setting [7]), 0.0435 ± 0.00076; in the assay with E. coli TESEC Mtb Alr [2] (setting [8]) it was 0.0415 ± 0.00061; in the assay on E. coli TESEC Mtb Alr [2] (setting [9]), 0.0495 ± 0.00057. For the same compound, the growth worked out at 0.0595 ± 0.0028 with E. coli TESEC Mtb Asd (setting [10]), 0.154 ± 0.05 in the assay with E. coli TESEC Mtb Asd (setting [11]), 0.0554 ± 0.0075 with E. coli TESEC Mtb Alr [3] (setting [12]) and 0.0726 ± 0.013 with E. coli TESEC Mtb Alr [3] (setting [13]).

`CNCCc1ccccn1` [Betahistine mesylate]: the growth in assay [1] turned out to be 0.251 ± 0.0026; in the assay on E. coli TESEC Mtb Alr [2] (setting [5]) it was 0.302 ± 0.006; with E. coli TESEC Mtb Alr [2] (setting [6]), 0.269 ± 0.0066; in the assay with E. coli TESEC Mtb Alr [2] (setting [7]) it was 0.243 ± 0.047; with E. coli TESEC Mtb Alr [2] (setting [8]), 0.182 ± 0.0047; in the assay with E. coli TESEC Mtb Alr [2] (setting [9]), 0.164 ± 0.005. Moreover, the growth came out at 0.299 ± 0.087 in the assay on E. coli TESEC Mtb Asd (setting [10]), 0.4 ± 0.042 with E. coli TESEC Mtb Asd (setting [11]), 0.408 ± 0.014 with E. coli TESEC Mtb Alr [3] (setting [12]) and 0.319 ± 0.025 in the assay with E. coli TESEC Mtb Alr [3] (setting [13]).

Regarding `Cc1ccc(C)c(OCCCC(C)(C)C(=O)O)c1` [Gemfibrozil], the growth in assay [1] was 0.2143 ± 0.0012; in the assay with E. coli TESEC Mtb Alr [2] (setting [5]), 0.258 ± 0.0058; in the assay with E. coli TESEC Mtb Alr [2] (setting [6]), 0.22 ± 0.0045; in the assay on E. coli TESEC Mtb Alr [2] (setting [7]), 0.163 ± 0.0097; with E. coli TESEC Mtb Alr [2] (setting [8]), 0.153 ± 0.0071; with E. coli TESEC Mtb Alr [2] (setting [9]) it was 0.121 ± 0.0017. Besides, the growth worked out at 0.202 ± 0.051 in the assay on E. coli TESEC Mtb Asd (setting [10]); 0.214 ± 0.0039 in the assay on E. coli TESEC Mtb Asd (setting [11]); 0.41 ± 0.018 in assay [4]; 0.354 ± 0.037 in the assay with E. coli TESEC Mtb Alr [3] (setting [12]); 0.261 ± 0.011 in the assay with E. coli TESEC Mtb Alr [3] (setting [13]).

Consider `CCCNCC(O)COc1ccccc1C(=O)CCc1ccccc1` (stereo not drawn) [Propafenone hydrochloride], for which the growth came out at 0.201 ± 0.0092 in assay [1]; 0.241 ± 0.019 with E. coli TESEC Mtb Alr [2] (setting [5]); 0.281 ± 0.012 in the assay on E. coli TESEC Mtb Alr [2] (setting [6]); 0.176 ± 0.015 in the assay on E. coli TESEC Mtb Alr [2] (setting [7]); 0.124 ± 0.0027 in the assay on E. coli TESEC Mtb Alr [2] (setting [8]); 0.155 ± 0.006 in the assay on E. coli TESEC Mtb Alr [2] (setting [9]). In addition, the growth with E. coli TESEC Mtb Asd (setting [10]) was found to be 0.144 ± 0.007; in the assay on E. coli TESEC Mtb Asd (setting [11]), 0.345 ± 0.02; in the assay on E. coli TESEC Mtb Alr [3] (setting [12]), 0.412 ± 0.009; in the assay with E. coli TESEC Mtb Alr [3] (setting [13]) it was 0.285 ± 0.0058.

Consider `O=C(NCCO[N+](=O)[O-])c1cccnc1` [Nicorandil], for which the growth in assay [1] turned out to be 0.2587 ± 0.0024; in the assay with E. coli TESEC Mtb Alr [2] (setting [5]), 0.3 ± 0.021; in the assay with E. coli TESEC Mtb Alr [2] (setting [6]), 0.286 ± 0.0046; in the assay with E. coli TESEC Mtb Alr [2] (setting [7]) it was 0.208 ± 0.025; in the assay with E. coli TESEC Mtb Alr [2] (setting [8]), 0.213 ± 0.0045; in the assay with E. coli TESEC Mtb Alr [2] (setting [9]), 0.153 ± 0.0067. Moreover, the growth in the assay on E. coli TESEC Mtb Asd (setting [10]) turned out to be 0.362 ± 0.039; in the assay on E. coli TESEC Mtb Asd (setting [11]), 0.377 ± 0.057; with E. coli TESEC Mtb Alr [3] (setting [12]), 0.4153 ± 0.002; with E. coli TESEC Mtb Alr [3] (setting [13]), 0.3332 ± 0.001.

`N=C(N)NCC1COC2(CCCCC2)O1` (stereo not drawn) [Guanadrel sulfate]: the growth in assay [1] worked out at 0.241 ± 0.0075; in the assay on E. coli TESEC Mtb Alr [2] (setting [5]) it was 0.296 ± 0.0091; with E. coli TESEC Mtb Alr [2] (setting [6]) it was 0.258 ± 0.0067; in the assay on E. coli TESEC Mtb Alr [2] (setting [7]) it was 0.204 ± 0.017; in the assay on E. coli TESEC Mtb Alr [2] (setting [8]), 0.183 ± 0.0022; in the assay with E. coli TESEC Mtb Alr [2] (setting [9]), 0.138 ± 0.0046. Further, the growth came to 0.363 ± 0.079 in the assay on E. coli TESEC Mtb Asd (setting [10]); 0.368 ± 0.036 with E. coli TESEC Mtb Asd (setting [11]); 0.635 ± 0.012 in assay [4]; 0.406 ± 0.013 in the assay with E. coli TESEC Mtb Alr [3] (setting [12]); 0.324 ± 0.012 in the assay with E. coli TESEC Mtb Alr [3] (setting [13]).

In the case of `CCCCC[C@H](O)/C=C/[C@H]1[C@H](O)CC(=O)[C@@H]1CCCCCCC(=O)O` [Alprostadil], the growth turned out to be 0.215 ± 0.0055 in assay [1]; 0.284 ± 0.0052 in the assay on E. coli TESEC Mtb Alr [2] (setting [5]); 0.23 ± 0.0057 with E. coli TESEC Mtb Alr [2] (setting [6]); 0.176 ± 0.0091 with E. coli TESEC Mtb Alr [2] (setting [7]); 0.163 ± 0.0042 in the assay with E. coli TESEC Mtb Alr [2] (setting [8]); 0.126 ± 0.0061 with E. coli TESEC Mtb Alr [2] (setting [9]). The growth with E. coli TESEC Mtb Asd (setting [10]) was found to be 0.243 ± 0.046; in the assay with E. coli TESEC Mtb Asd (setting [11]), 0.279 ± 0.082; in assay [4], 0.503 ± 0.07; in the assay with E. coli TESEC Mtb Alr [3] (setting [12]) it was 0.364 ± 0.018; with E. coli TESEC Mtb Alr [3] (setting [13]), 0.299 ± 0.017.

For the compound `Nc1nc2[nH]cc(CCc3ccc(C(=O)N[C@@H](CCC(=O)O)C(=O)O)cc3)c2c(=O)[nH]1` [Pemetrexed disodium], the growth in assay [1] is 0.258 ± 0.0062; in the assay with E. coli TESEC Mtb Alr [2] (setting [5]) it was 0.303 ± 0.017; with E. coli TESEC Mtb Alr [2] (setting [6]) it was 0.274 ± 0.019; with E. coli TESEC Mtb Alr [2] (setting [7]), 0.218 ± 0.029; in the assay with E. coli TESEC Mtb Alr [2] (setting [8]), 0.184 ± 0.0046; in the assay on E. coli TESEC Mtb Alr [2] (setting [9]) it was 0.156 ± 0.0069. For the same compound, the growth in the assay on E. coli TESEC Mtb Asd (setting [10]) turned out to be 0.281 ± 0.0067; in the assay on E. coli TESEC Mtb Asd (setting [11]), 0.405 ± 0.063; in the assay with E. coli TESEC Mtb Alr [3] (setting [12]), 0.416 ± 0.013; with E. coli TESEC Mtb Alr [3] (setting [13]), 0.32 ± 0.012.

Take `NC[C@H]1O[C@H](O[C@H]2[C@H](O)[C@@H](O[C@H]3O[C@H](CO)[C@@H](O)[C@H](N)[C@H]3O)[C@H](N)C[C@@H]2N)[C@H](N)C[C@@H]1O` [Tobramycin]: the growth amounted to 0.0408 ± 0.00049 in assay [1]; 0.0407 ± 0.00085 with E. coli TESEC Mtb Alr [2] (setting [5]); 0.03917 ± 0.00021 with E. coli TESEC Mtb Alr [2] (setting [6]); 0.0411 ± 0.00055 in the assay on E. coli TESEC Mtb Alr [2] (setting [7]); 0.03913 ± 0.00031 in the assay on E. coli TESEC Mtb Alr [2] (setting [8]); 0.04083 ± 5.8e-05 in the assay on E. coli TESEC Mtb Alr [2] (setting [9]). Also, the growth in the assay with E. coli TESEC Mtb Asd (setting [10]) worked out at 0.0498 ± 0.00085; in the assay with E. coli TESEC Mtb Asd (setting [11]), 0.0468 ± 0.0021; with E. coli TESEC Mtb Alr [3] (setting [12]), 0.0513 ± 0.0001; with E. coli TESEC Mtb Alr [3] (setting [13]), 0.0502 ± 0.001.
